Consider eight molecules from PubChem BioAssay (NCI).

Compounds without any hit were thinned out: in the full panel of roughly 83,000, 20% have a hit.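 Growth was measured after 48 h exposure to one concentration of compound in 96-well plates. Values under 10 count as active.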 Values without a mark were called inactive. Active and inactive are the calls of the source.

Holding throughout (test): NCI-60 one-dose screen, 48 h (100 = growth as untreated, 0 = no growth, -100 = all killed)
For one test, the system named is HCT-15 colon. The note with it: 10 µM unless noted.
In another test the test system is HT29 colon. Conditions: 10 µM unless noted.
In a further test the test system is SNB-75 CNS. The note with it: 10 µM unless noted.
The next test has as its system SNB-19 CNS. The note with it: 10 µM unless noted.
For a further test, the system named is U251 CNS. Conditions: 10 µM unless noted.
A further test deals with SK-MEL-5 melanoma. The note with it: 10 µM unless noted.
A further test has as its system UACC-62 melanoma. The note with it: 10 µM unless noted.
A further test has as its system LOX IMVI melanoma. The note with it: 10 µM unless noted.
The next test has as its system SK-MEL-28 melanoma. The note with it: 10 µM unless noted.
The test system of the next test is SK-MEL-2 melanoma. Conditions: 10 µM unless noted.
The next test concerns EKVX NSCLC. The note with it: 10 µM.
Another test has as its system SN12C renal. Conditions: 10 µM unless noted.
In another test the test system is UO-31 renal. Conditions: 10 µM unless noted.
In the next test the test system is TK-10 renal. The note with it: 10 µM unless noted.
In another test the test system is ACHN renal. The note with it: 10 µM unless noted.
For a further test, the system named is CAKI-1 renal. The note with it: 10 µM unless noted.
A further test concerns A498 renal. The note with it: 10 µM unless noted.
The subject of the next test is CCRF-CEM leukemia. Conditions: 10 µM.
In a further test the test system is MOLT-4 leukemia. The note with it: 10 µM unless noted.
Another test deals with PC-3 prostate. Conditions: 10 µM unless noted.

As for `CC(=O)Nc1nc(C)c(C(=O)NNS(=O)(=O)c2ccccc2)s1`, the growth in the test on HCT-15 colon was 114%; in the test with HT29 colon, 118%; in the test on SNB-75 CNS, 88.2%; with SNB-19 CNS it was 105%; in the test on U251 CNS, 103%; in the test on SK-MEL-5 melanoma, 105%. Further, the growth is 109% in the test with UACC-62 melanoma; 99.1% in the test with LOX IMVI melanoma; 125% in the test on SK-MEL-28 melanoma; 2.86% (active) in the test on SK-MEL-2 melanoma; 113% with EKVX NSCLC; 105% with SN12C renal. Besides, the growth in the test on UO-31 renal was 91.8%; with TK-10 renal, 161%; with ACHN renal, 115%; with CAKI-1 renal, 121%; with A498 renal, 121%; with CCRF-CEM leukemia, 114%. Moreover, the growth in the test on MOLT-4 leukemia is 117%.
With `CC(=O)Nc1nc(C)c(C(=O)N/N=C/N2CCOCC2)s1`, the growth in the test on HCT-15 colon is 105%; with HT29 colon, 107%; in the test with SNB-75 CNS, 101%; in the test on SNB-19 CNS it was 104%; in the test with U251 CNS it was 101%; in the test on SK-MEL-5 melanoma, 112%. Further, the growth in the test on UACC-62 melanoma is 98.4%; in the test with LOX IMVI melanoma, 106%; in the test with SK-MEL-28 melanoma, 111%; in the test with SK-MEL-2 melanoma, 34.1%; in the test with EKVX NSCLC, 122%; with SN12C renal, 105%. The growth is 89% in the test on UO-31 renal; 103% with TK-10 renal; 104% in the test on ACHN renal; 110% in the test on A498 renal; 76.3% in the test with CCRF-CEM leukemia; 188% in the test on MOLT-4 leukemia.
For `Cc1nc(NC(=O)NC2CCCCC2)sc1C(=O)NN`, the growth in the test on HCT-15 colon was 91.5%; in the test with HT29 colon it was 95.5%; in the test with SNB-75 CNS, 110%; with SNB-19 CNS, 102%; with U251 CNS, 98.5%; in the test with SK-MEL-5 melanoma, 106%. For the same molecule, the growth is 90.8% in the test with UACC-62 melanoma; 93.5% in the test on LOX IMVI melanoma; 102% with SK-MEL-28 melanoma; 21.7% in the test on SK-MEL-2 melanoma; 119% in the test on EKVX NSCLC; 106% in the test on SN12C renal. The growth in the test on UO-31 renal is 84%; in the test on TK-10 renal, -14.2% (active); in the test with ACHN renal, 97.8%; with CAKI-1 renal, 132%; in the test on A498 renal, 118%; in the test on CCRF-CEM leukemia, 112%. In addition, the growth in the test with MOLT-4 leukemia is 116%.
For `Cc1nc(N)sc1C(=O)NCCO`, the growth in the test on HCT-15 colon is 108%; in the test on HT29 colon it was 112%; with SNB-75 CNS, 105%; with SNB-19 CNS it was 101%; with U251 CNS, 106%; in the test on SK-MEL-5 melanoma, 103%. Moreover, the growth was 93.8% in the test on UACC-62 melanoma; 104% in the test with LOX IMVI melanoma; 113% in the test on SK-MEL-28 melanoma; 12.8% in the test on SK-MEL-2 melanoma; 113% in the test with EKVX NSCLC; 101% in the test with SN12C renal. Moreover, the growth is 80.2% in the test on UO-31 renal; 112% in the test with TK-10 renal; 103% with ACHN renal; 129% in the test with CAKI-1 renal; 119% with A498 renal; 60.6% in the test with CCRF-CEM leukemia. In the test with MOLT-4 leukemia, the growth was 155%.
Consider `CCOC(=O)c1sc(NS(=O)(=O)c2ccccc2)nc1C`, for which the growth in the test with HCT-15 colon is 115%; in the test with HT29 colon it was 124%; in the test on SNB-75 CNS, 97.9%; in the test on SNB-19 CNS, 107%; with U251 CNS it was 109%; in the test with SK-MEL-5 melanoma, 99.3%. Further, the growth with UACC-62 melanoma is 103%; with LOX IMVI melanoma, 105%; with SK-MEL-28 melanoma it was 123%; in the test on SK-MEL-2 melanoma it was 2.52% (active); in the test with EKVX NSCLC, 116%; in the test on UO-31 renal, 87%. The growth in the test on TK-10 renal is 163%; with ACHN renal it was 123%; with CAKI-1 renal, 124%; in the test with A498 renal, 114%; with CCRF-CEM leukemia it was 103%; with MOLT-4 leukemia, 75.6%.
`O=C1c2ccccc2CCc2ccccc21`: the growth with HCT-15 colon was 105%; in the test with HT29 colon it was 103%; in the test with SNB-75 CNS it was 91.8%; in the test with SNB-19 CNS, 100%; in the test with U251 CNS, 93.1%; in the test with SK-MEL-5 melanoma it was 98.6%. The growth with UACC-62 melanoma is 95.6%; with LOX IMVI melanoma it was 93.6%; in the test with SK-MEL-28 melanoma, 106%; with SK-MEL-2 melanoma, 102%; with EKVX NSCLC, 89.4%; in the test with SN12C renal, 96.7%. For the same molecule, the growth in the test with UO-31 renal is 84%; in the test with TK-10 renal, 99.3%; in the test on ACHN renal it was 102%; with CAKI-1 renal it was 90.5%; in the test with CCRF-CEM leukemia, 91.8%; in the test with MOLT-4 leukemia it was 111%.
As for `O=C(Nc1ccccc1)Nc1ccc(Nc2ncnc3sc4c(c23)CCCC4)cc1`, the growth in the test on HCT-15 colon was 110%; in the test on HT29 colon, 96.2%; in the test with SNB-75 CNS, 93.3%; with SNB-19 CNS, 95.9%; in the test on PC-3 prostate, 89.9%; in the test on SK-MEL-5 melanoma, 97.3%. The growth is 97.9% in the test on UACC-62 melanoma; 99.5% in the test with LOX IMVI melanoma; 116% in the test with SK-MEL-28 melanoma; 114% with SK-MEL-2 melanoma; 102% in the test with EKVX NSCLC; 99.3% in the test with SN12C renal. The growth in the test on UO-31 renal was 71.6%; in the test on TK-10 renal, 124%; with ACHN renal, 101%; in the test with CAKI-1 renal it was 100%; in the test on A498 renal, 83.4%; with CCRF-CEM leukemia it was 92.4%. Further, the growth in the test with MOLT-4 leukemia was 89.5%.
For the molecule `C[n+]1c2ccccc2c(Nc2ccc(NS(=O)(=O)CCCCN=C(N)N)cc2)c2ccc(N)cc21`, the growth in the test on HCT-15 colon is 79.2%; with HT29 colon it was 34%; in the test on SNB-75 CNS it was 37.7%; in the test with U251 CNS, 30%; in the test with PC-3 prostate it was 48.3%; in the test on SK-MEL-5 melanoma, 34.2%. In addition, the growth in the test on UACC-62 melanoma is 50%; with LOX IMVI melanoma, 33.5%; in the test with SK-MEL-28 melanoma it was 72.7%; with SK-MEL-2 melanoma it was 86.2%; with SN12C renal, 17.8%; with UO-31 renal, 50.2%. Moreover, the growth in the test on ACHN renal was 24.1%; in the test with CAKI-1 renal it was 43.2%; in the test on A498 renal it was 50.8%; in the test on MOLT-4 leukemia, -13% (active).
